This is a sample that favours compounds with a hit; in the whole collection about 0.89% have one here.
CIT2 TOR yeast: alters CIT2-GFP fluorescence in TOR pathway yeast screen; S. cerevisiae CIT2-GFP strain, flow cytometry, 3 h; 100 means same as DMSO wells; GFP response vs DMSO, % at 10 µM; actives 0.065% (n = 320,000); AID 2029;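 active means GFP response relative to DMSO above a set limit, near the screen mean plus 3 SD, cut at about 150% in these data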;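 further: ratio of well median GFP fluorescence to mean of DMSO wells on the plate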
AGP1-GFP MLPCN: modulators of TOR pathway AGP1-GFP in S. cerevisiae. S. cerevisiae AGP1-GFP multiplex flow cytometry, 3 h; GFP as percent of DMSO wells. GFP response vs DMSO, % at 10 µM. actives 0.02% (n = 320,000);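 active means GFP response relative to DMSO above a set limit, near screen average plus 3 SD, cut at about 150% in these data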;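 further: median GFP channel fluorescence of the gated AGP1 strain per well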
LAP4 TOR yeast: alters LAP4-GFP fluorescence in TOR pathway yeast screen; S. cerevisiae LAP4-GFP multiplex, flow cytometry GFP, 3 h; median GFP as percent of DMSO wells; GFP response vs DMSO, % at 10 µM; actives 0.34% (n = 320,000);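 active means GFP response vs DMSO above a set limit, about the screen mean plus 3 SD, cut at about 150% in these data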
MEP2-GFP yeast: yeast TOR pathway MEP2-GFP modulation. S. cerevisiae MEP2-GFP strain, flow cytometry GFP, 3 h; 100% = DMSO control level. GFP response vs DMSO, % at 10 µM. actives 0.51% (n = 330,000). AID 2016;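 active means GFP response versus DMSO above a set limit, roughly screen mean plus 3 SD, cut at about 180% in these data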;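 further: median GFP fluorescence of the barcode-gated MEP2-GFP cells per well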
RPL19A TOR yeast: alters RPL19A-GFP fluorescence in TOR pathway yeast screen; S. cerevisiae RPL19A-GFP strain, flow cytometry, 3 h; active compounds read low; percent response vs DMSO, % at 10 µM; actives 0.3% (n = 330,000); AID 2025;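 active means percent response vs DMSO below 50%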;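 further: median channel GFP fluorescence of the barcoded RPL19A-GFP strain; lower means less RPL19A-GFP as with rapamycin TOR inhibition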
LAP4-GFP pick2: second confirmation of modulators of TOR reporter LAP4-GFP in yeast. shares compounds with LAP4 TOR yeast. S. cerevisiae LAP4-GFP strain, flow cytometry GFP, 3 h. GFP response vs DMSO, % at 10 µM. actives 20% (n = 590);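 active means GFP signal as percent of the solvent control above about 150%, meaning raised reporter expression, limit read from the data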
MEP2 cherry2: second confirmation of modulators of TOR reporter MEP2-GFP in yeast | shares compounds with LAP4 TOR yeast | AID 2622 | GFP response vs DMSO, % at 10 µM | actives 10% (n = 590) | S. cerevisiae MEP2-GFP strain, flow cytometry GFP, 3 h;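 active means GFP signal above 150% of the solvent control wells, that is a rise of more than half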;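 further: median channel GFP fluorescence of all gated yeast cells per well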
RPL19A-GFP pick2: reconfirmed modulator of RPL19A-GFP TOR reporter in yeast; S. cerevisiae RPL19A-GFP strain, flow cytometry GFP, 3 h; active compounds read low; 100% means same as DMSO wells; shares compounds with LAP4 TOR yeast; GFP response vs DMSO, % at 10 µM; actives 3% (n = 590);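 active means under 65% GFP response relative to DMSO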;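 further: median GFP channel fluorescence per well over the all cells gate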
CIT2 GFP CP2: yeast CIT2-GFP TOR reporter modulation, second cherry pick | S. cerevisiae CIT2-GFP strain, flow cytometry GFP, 3 h; DMSO control wells read 100% | AID 2624 | GFP response vs DMSO, % at 10 µM | actives 8% (n = 590) | shares compounds with LAP4 TOR yeast;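 active means GFP response vs DMSO above about 150%, limit read from the data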;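 further: median green fluorescence per well over all gated yeast cells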
AGP1 GFP CP2: yeast AGP1-GFP TOR reporter modulation, second cherry pick | shares compounds with LAP4 TOR yeast | S. cerevisiae AGP1-GFP strain, flow cytometry GFP, 3 h | percent response vs DMSO, % at 10 µM | 590 tested, under 10 active | AID 2643;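 active means over 150 percent of DMSO response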;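 further: median GFP channel fluorescence over all cells without mother daughter split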
Yeast autofluor: compound is autofluorescent in yeast s288c cells | 610 tested, under 10 active | fluorescence change (kMESF span) at 33 µM | S. cerevisiae s288c, 520 nm autofluorescence, flow cytometry, 3 h; active compounds read high; zero means same as solvent-only cells | shares compounds with LAP4 TOR yeast;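 active means fluorescence span over the dose series, or activity score, above about 33, limit read from the data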
s288c autofl DR: yeast s288c autofluorescence artifact in dose response | fluorescence change (span) at 33 µM | S. cerevisiae s288c parental, compound autofluorescence, flow cytometry, 3 h | 110 tested, under 10 active | shares compounds with LAP4 TOR yeast | AID 488829;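 active means fluorescence change span, or the activity score built from it, above 25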
TORC1 bypass gr: compounds blocking wildtype yeast growth but not TORC1 bypass cells; shares compounds with LAP4 TOR yeast; S. cerevisiae BY4741 spot growth rating, 48-72 h; active compounds read low; growth rating (0-3) at 30 µM; 120 tested, under 10 active;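 active means growth rating at most 1 for wild type yeast while the TORC1 bypass strain still grows fully, rated 3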
Large screens that a line does not name were inactive (follow-up assays come after a bar, where shown).

Cc1ccc(NC(=O)c2cc(N3C(=O)C=CC3=O)ccc2Cl)cc1C	none | LAP4-GFP pick2 156 | MEP2 cherry2 168 | RPL19A-GFP pick2 inactive | CIT2 GFP CP2 inactive | AGP1 GFP CP2 inactive | Yeast autofluor inactive
O=C1C=CC(=O)N1c1ccc(O)cc1	LAP4 TOR yeast 185 | Yeast autofluor inactive
Cc1nn(CC(=O)NC(=O)NC2CCCCC2C)c(=O)c(C#N)c1C (stereo unspecified)	none
O=C(CCCC(=O)Nc1ccccc1Br)N/N=C/c1c(F)cccc1Cl	none
CCOc1ccc(C(C)=O)cc1N1C(=O)C2C3C=CC(O3)C2C1=O (stereo unspecified)	LAP4 TOR yeast 203 | Yeast autofluor inactive
CN(C)c1ccc(N=Cc2nc(-c3ccccc3)oc2OC(=O)c2cccc(Br)c2)cc1	none
CN(Cc1cnc2nc(N)nc(N)c2n1)c1ccc(C(=O)N[C@@H](CCC(=O)O)C(=O)O)cc1	LAP4 TOR yeast 233 | LAP4-GFP pick2 273 | MEP2 cherry2 inactive | RPL19A-GFP pick2 inactive | CIT2 GFP CP2 inactive | AGP1 GFP CP2 inactive | Yeast autofluor inactive
Nc1nc2ncc(CNc3ccc(C(=O)N[C@@H](CCC(=O)O)C(=O)O)cc3)nc2c(=O)[nH]1	none | LAP4-GFP pick2 inactive | MEP2 cherry2 inactive | RPL19A-GFP pick2 inactive | CIT2 GFP CP2 inactive | AGP1 GFP CP2 inactive | Yeast autofluor inactive
O=C1C=CC(=O)N1c1ccc(Sc2ccc([N+](=O)[O-])cc2)cc1	LAP4 TOR yeast 162 | Yeast autofluor inactive
CC1=NN(c2ccccc2)C(=O)C1C(c1ccccc1[N+](=O)[O-])C(C#N)C#N (stereo unspecified)	none (no result: CIT2 TOR yeast, AGP1-GFP MLPCN, LAP4 TOR yeast, MEP2-GFP yeast, RPL19A TOR yeast) | s288c autofl DR inactive | TORC1 bypass gr inactive
CC(=O)c1cccc(NC(=O)COC(=O)C2=COCCO2)c1	none
COC(=O)c1ccccc1NC(=O)COC(=O)CSc1nnc(N)s1	none
Cc1ccccc1OCC(=O)NCCCNC(=O)c1ccccn1	none
CCC(C)NC(=O)C(=O)NCC1CCCN1CC (stereo unspecified)	none
O=C1Nc2ccc(Br)cc2/C1=C/C(=O)c1ccc2c(c1)OCO2	none | Yeast autofluor inactive
COc1ccc(/C(C)=N/Nc2ccccc2Cl)c(O)c1	none | LAP4-GFP pick2 inactive | MEP2 cherry2 inactive | RPL19A-GFP pick2 inactive | CIT2 GFP CP2 inactive | AGP1 GFP CP2 inactive
CSc1ccc(NC(=O)N2CCC(C(=O)c3ccc(F)cc3)CC2)cc1	none
CCN1C(=NCCCOC(C)C)N[C@@H](CCc2ccccc2)[C@H](C(=O)NCCCOC(C)C)[C@H]1C	none
CCOC(=O)C1CCCN(C(=O)c2cccc(S(=O)(=O)N(C)c3ccc(C)cc3)c2)C1 (stereo unspecified)	none
O=C1CCCC(=O)N1c1ccc(O)cc1	none
CC1=NN(c2ccccc2)C(=O)/C1=C/c1cccc(C)c1	none
C=CC[C@H](CC(=O)OC(C)(C)C)C(=O)OC[C@@H]1CCCN1C(=O)[C@@H](CC=C)CC(=O)N[C@H](CO)Cc1ccccc1	none
Cc1cc(C)c(C(=O)N2CCCC(Nc3ccc(C)c(C)c3)C2)o1 (stereo unspecified)	none
O=[N+]([O-])c1ccc(O)c2cccnc12	none
COc1ccc(CCNC2CC(=O)N(CCc3ccccc3)C2=O)cc1 (stereo unspecified)	none
C/C(=N\NC(=O)c1ccc(C(C)(C)C)cc1)c1ccccn1	none (no result: CIT2 TOR yeast, AGP1-GFP MLPCN, LAP4 TOR yeast, MEP2-GFP yeast, RPL19A TOR yeast) | s288c autofl DR inactive | TORC1 bypass gr inactive
Cc1cc(=O)n2c3c(sc2n1)C(=O)N(Cc1ccccc1)C3=O	LAP4 TOR yeast 194 | Yeast autofluor inactive
Cc1[nH][nH]c(=O)c1C(c1ccccc1[N+](=O)[O-])C(C#N)C#N (stereo unspecified)	none
CCC(NC(=O)CCc1nnc(-c2cc(C)on2)o1)C12CC3CC(CC(C3)C1)C2 (stereo unspecified)	none
CC(=O)n1cc(Nc2ccc([N+](=O)[O-])cc2)c2ccccc21	none
O=[N+]([O-])c1ccc(O)c2ncccc12	LAP4 TOR yeast 313 | LAP4-GFP pick2 275 | MEP2 cherry2 159 | RPL19A-GFP pick2 inactive | CIT2 GFP CP2 inactive | AGP1 GFP CP2 inactive | Yeast autofluor inactive | s288c autofl DR inactive | TORC1 bypass gr inactive
O=C(Cn1cccc1C(=O)c1ccccc1)NCCCc1ccccc1	none
O=C(/C=C/c1ccccc1)c1cc(Br)ccc(=O)c1O	none | LAP4-GFP pick2 inactive | MEP2 cherry2 154 | RPL19A-GFP pick2 inactive | CIT2 GFP CP2 163 | AGP1 GFP CP2 inactive | Yeast autofluor inactive
CC1=NN(c2ccccc2)C(=O)/C1=C/c1c(C)[nH]n(-c2ccc(C)cc2)c1=O	none | LAP4-GFP pick2 inactive | MEP2 cherry2 inactive | RPL19A-GFP pick2 inactive | CIT2 GFP CP2 inactive | AGP1 GFP CP2 inactive
N/C(=N\NS(=O)(=O)c1ccccc1Cl)c1ccccn1	none
Cc1ccccc1N1C(=O)C(Cl)=C(N2CCN(c3ccccc3)CC2)C1=O	none (no result: AGP1-GFP MLPCN) | Yeast autofluor inactive
Cc1ccc2[nH]cc(/C=C/c3cc[n+](C)cc3)c2c1	LAP4 TOR yeast 151, MEP2-GFP yeast 217 | Yeast autofluor inactive
COc1ccc(-c2cc(C)no2)cc1S(=O)(=O)N1CCCN(Cc2ccc(F)cc2)C1	none | LAP4-GFP pick2 inactive | MEP2 cherry2 inactive | RPL19A-GFP pick2 inactive | CIT2 GFP CP2 inactive | AGP1 GFP CP2 inactive
CN(CC(=O)Nc1ccc(F)c(F)c1F)C(=O)CCc1nc2sc3c(c2c(=O)[nH]1)CCCC3	none
O=C(NC1CCOc2ccccc21)C1CCCC1 (stereo unspecified)	none
O=C(/C=C/c1cccc([N+](=O)[O-])c1)c1ccco1	none
Cn1c(N)c(Sc2ccc([N+](=O)[O-])cc2)c(=O)n(C)c1=O	none
CCOC(=O)C[C@H]1c2cc(C(F)(F)F)ccc2S(=O)(=O)N1C(C)C	none

Screening results deposited in PubChem by NMMLSC.
